Molecules are shown by their SMILES. This is part of a sample that, as a whole, favours compounds with a hit. Of some 83,000 tested, about 20% had one in any assay.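 Single-dose data. Exposure time 48 hours. Values below 10 considered active.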 Values without a mark were called inactive.

The assay deals with HCC-2998 colon. The experiment in a line: NCI-60 one-dose screen, 48 h (100 = growth as untreated, 0 = no growth, -100 = all killed). The following applies: 10 µM unless noted.
In the case of `COc1ccccc1S(=O)Nc1ccccc1` (stereo not given), the growth was 107%.

In the case of `COc1ccc(CC(C#N)c2ccc(Cl)cc2)cc1` (stereo not given), the growth was 61.6%.

Take `COc1cc2c(c(OC)c1OC)-c1cc(I)c(O)cc1[C@@H](NC(C)=O)CC2`: the growth was 20.8%.

In the case of `CC1(C)C(=NO)C(C)(C)C1=NO`, the growth was 98%.

As for `COCc1nc2ccccc2[nH]1`, the growth was 106%.

As for `C=C(C)C1CCC2(C(=O)O)CCC3(C)C(CCC4C5(C)CCC(OC(=O)NCc6ccccc6)C(C)(C)C5CCC43C)C12` (stereo not given), the growth was 51.3%.

Take `CCc1ccc(C2=C/C(=C/c3ccccc3)C(=O)N2CCc2ccc(S(N)(=O)=O)cc2)cc1`: the growth was 109%.

Turning to `C=C(CC(=O)OC)C(C)=O`, the growth was 112%.

`COc1cc2c(c(OC)c1OC)-c1ccc(NNC(N)=S)c(=O)cc1[C@@H](NC(C)=O)CC2`: the growth is 11.4%.

As to `CC(C)OC(=O)Nc1cc(F)ccc1F`, the growth was 98.3%.

As to `COc1cc(-c2cc(-c3ccc(Nc4ncnc5cc(Cl)ccc45)cc3)nc(N3CCCCC3)n2)cc(OC)c1OC`, the growth is 114%.

On to `Cc1ccc(NC(=S)/N=c2/n(-c3ccccc3)nc3n2CCN3C2=NCCN2)cc1`, for which the growth is 102%.

Turning to `COc1c(B(O)O)cccc1-c1nc2ccc3[nH]ncc3c2c2c1CCC2`, the growth was 88.8%.

`COc1cc(C(=O)/C=C/c2c(-c3ccc(F)cc3)nc3sccn23)cc(OC)c1OC`: the growth is 73.1%.

For the compound `COc1ccc(C2CC(c3cc(OC)c(OC)c(OC)c3)=NN2C(C)=O)cc1OCC(=O)Nc1nc2ccc(C(F)(F)F)cc2s1` (stereo not given), the growth is 92.3%.
